This is an account of results in PubChem BioAssay.

Assay [1] relates to TRPC4 beta (transient receptor potential cation channel C4), mouse. The assay can be described thus: TRPC4 cation channel opening, retest – cell-based, Fluo4 calcium, HEK293 TRPC4beta/mu-opioid, duplicates, 10 µM, confirmation (AID 2426). The note with it: Fluo4 calcium fluorescence, at 10 µM; hits give high values.
Assay [2] concerns transient receptor potential cation channel C4 beta (TRPC4), mouse. The experiment in a line: TRPC4 cation channel opening, second retest – cell-based, second round, Fluo4, HEK293 TRPC4beta/mu-opioid, 1 µM, confirmation (AID 2461;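 active means primary screen active and over 50% activation in each of two duplicate runs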). The note with it: Fluo4 calcium fluorescence, at 1 µM; hits give high values.
For assay [3], the system named is TRPC4 (transient receptor potential cation channel C4 beta), mouse. The assay can be described thus: potentiation of DAMGO EC20 TRPC4 response – cell-based, second round, Fluo-4, HEK293 TRPC4beta/mu-opioid, 1 µM, confirmation (AID 2554;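 active means primary screen hit whose fluorescence ratio, in both repeats, exceeds the weak agonist control mean by 3 SD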). The note with it: DAMGO EC20, Fluo-4 calcium flux, at 1 µM; hits give high values. (In general: A change in cytosolic calcium serves as a functional read-out for many receptors and channels.)

For assay [4], the system named is TRPC4 beta (transient receptor potential cation channel C4), mouse. The experiment in a line: potentiation of DAMGO EC20 TRPC4 response – cell-based, Fluo-4, HEK293 TRPC4beta/mu-opioid, confirmation (AID 2555;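 active means primary screen hit whose calcium fluorescence ratio, in both repeats, exceeds the weak agonist control mean by 3 SD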). The note with it: DAMGO EC20, Fluo-4 calcium flux, at 10 µM; hits give high values.
Assay [5] concerns the target Short transient receptor potential channel 4 (Mus musculus) (UniProt Q9QUQ5). The experiment in a line: blockers of DAMGO-evoked TRPC4 calcium flux – cell-based, Fluo4, HEK293 TRPC4beta/mu-opioid, confirmation (AID 2636;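 active means calcium signal cut by more than 3 SD below the full-agonist control yet still positive, in both repeats and the earlier primary screen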). The note with it: at 10 µM; hits give high values.
The target is the same in assay [6]. The assay can be described thus: blockers of DAMGO-evoked TRPC4 calcium flux – cell-based, second round, Fluo4, HEK293 TRPC4beta/mu-opioid, 1 µM, confirmation (AID 2637;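 active means calcium signal ratio cut to more than 3 SD under the fully stimulated control mean yet still positive, in both repeats and the primary screen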;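 on inhibition: percent of integrated ratio relative to wells lacking test compound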). The note with it: at 1 µM; hits give high values.
Assay [7] has the same target. The assay can be described thus: calcium entry via TRPC4 opening agents – cell-based, HEK293 TRPC4/mu-opioid, Fluo-4 calcium, dose response (AID 434937;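 active means primary screen activator hit with a dose response curve and TRPC4 channel activation at any tested dose; inactive means no activation, no dose response, or not a primary hit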).
For assay [8] the target is unchanged. The experiment in a line: potentiation of DAMGO-evoked TRPC4 calcium signal – cell-based, HEK293 TRPC4/mu-opioid, Fluo-4 calcium, EC20 DAMGO, dose response (AID 434941;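 active means earlier screen potentiator hit that boosts the TRPC4 ion channel at some dose, with a dose response; inactive means no potentiation, no dose response, or not a prior hit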;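 further: calcium entry triggered by an EC20 dose of DAMGO at the co-expressed mu-opioid receptor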).
Assay [9] concerns the target Short transient receptor potential channel 6 (Mus musculus) (UniProt Q61143). The assay can be described thus: TRPC6 blockade by TRPC4 inhibitor hits – cell-based, HEK293, membrane potential dye, duplicate, selectivity assay for TRPC4 inhibitor project, confirmation (AID 434948;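 active means active in primary screen and both duplicates, each dropping signal beyond three positive-control SD with fluorescence still positive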). Conditions: HEK293 TRPC6, membrane potential dye fluorescence, at 10 µM, stimulated with maximal-effect acetylcholine; hits give high values.

For assay [10] the target is unchanged. The assay can be described thus: TRPC6 opening by TRPC4 activator hits – cell-based, HEK293, membrane potential dye, duplicate, selectivity assay for TRPC4 activator project, confirmation (AID 434950;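 active means membrane potential signal rise above negative control mean plus 3 SD in both duplicates, also active in the earlier TRPC4 screen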). The note with it: HEK293 TRPC6, membrane potential fluorescence, at 10 µM; activation: hits give high values; outcome: activation.
Assay [11] shares this target. The assay can be described thus: positive modulators of mouse TRPC6 channel – HEK293 cells, membrane potential dye, duplicate, selectivity assay for TRPC4 potentiator project, confirmation (AID 434952;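 active means compound raising the membrane signal above positive-control mean plus 3 SD in both repeats, and a primary screen hit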). The note with it: HEK293 TRPC6, membrane potential dye fluorescence, at 10 µM, maximal acetylcholine added after compound; hits give high values.
Assay [12] addresses Short transient receptor potential channel 4 (Mus musculus) (UniProt Q9QUQ5). The assay can be described thus: calcium flux activators in TRPC4/5HT1a cells, counter-screen for TRPC4 activator project, cell-based, second counter screen, HEK293 TRPC4/5HT1a, Fluo-4 (AID 434977;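 active means calcium signal rise above buffer-control mean plus 5 SD in both duplicates, and also a hit in the primary screen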). The note with it: Fluo-4 calcium flux, at 10 µM; hits give high values.
A short description of assay [13]: serotonin-gated TRPC4 signal block – cell-based, second counter screen, HEK293 TRPC4/5HT1a, Fluo-4, counter-screen for TRPC4 inhibitor project, confirmation (AID 434978;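 active means primary screen active whose calcium signal fell more than 3 SD beyond the full-serotonin control mean in both duplicate plates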;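 on outcome: serotonin given first at submaximal then at maximal dose after compound preincubation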). Conditions: Fluo-4 calcium flux, at 10 µM, serotonin added to trigger calcium flux; hits give high values. (In general: A counterscreen serves to expose hits that act by an unwanted route or on another target.)

Assay [14] relates to TRPC4 (mouse), co-expressed with 5HT1a in HEK293. The assay can be described thus: enhancement of serotonin-evoked TRPC4 response – cell-based, second counter screen, HEK293 TRPC4/5HT1a, Fluo-4, counter-screen for TRPC4 potentiator project, confirmation (AID 434979;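 active means signal rise over 3 SD above mean of control wells given weak agonist, in both repeats and first screen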). Conditions: Fluo-4 calcium flux, at 10 µM, serotonin added at its EC20 dose; hits give high values.
A short description of assay [15]: nonspecific calcium rise without TRPC4 – cell-based, HEK293 mu-opioid receptor line, counter-screen for TRPC4 activator project, confirmation (AID 449723;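 active means hit in primary screen, with calcium signal over 5 SD above buffer well mean in both duplicates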;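 further: counter screen cells carry the mu-opioid receptor alone and lack TRPC4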). Conditions: HEK293 mu-opioid cells, Fluo-4 calcium fluorescence, at 10 µM; hits give high values.
A short description of assay [16]: nonspecific potentiation of DAMGO calcium response – cell-based, HEK293 mu-opioid receptor line, counter-screen for TRPC4 allosteric potentiator project, confirmation (AID 449724;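 active means calcium signal rise more than 3 SD above the low-dose agonist control mean, in both duplicate plates and the primary screen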;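 further: HEK293 cells carrying mu-opioid receptor only with no TRPC4 channel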). The note with it: HEK293 mu-opioid receptor cells, Fluo-4 calcium flux, at 10 µM, compound added before EC20 DAMGO stimulus; hits give high values.

For some of these results: Measured potencies and affinities stand elsewhere. Calls of active or inactive are those of the source.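 How the source made its calls, unless noted: active means fluorescence ratio normalized to control raised more than 50% in primary screen plus both repeat runs; inactive means the rest.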

Sequence of Short transient receptor potential channel 4 (Mus musculus) (Q9QUQ5 whole entry, looked up): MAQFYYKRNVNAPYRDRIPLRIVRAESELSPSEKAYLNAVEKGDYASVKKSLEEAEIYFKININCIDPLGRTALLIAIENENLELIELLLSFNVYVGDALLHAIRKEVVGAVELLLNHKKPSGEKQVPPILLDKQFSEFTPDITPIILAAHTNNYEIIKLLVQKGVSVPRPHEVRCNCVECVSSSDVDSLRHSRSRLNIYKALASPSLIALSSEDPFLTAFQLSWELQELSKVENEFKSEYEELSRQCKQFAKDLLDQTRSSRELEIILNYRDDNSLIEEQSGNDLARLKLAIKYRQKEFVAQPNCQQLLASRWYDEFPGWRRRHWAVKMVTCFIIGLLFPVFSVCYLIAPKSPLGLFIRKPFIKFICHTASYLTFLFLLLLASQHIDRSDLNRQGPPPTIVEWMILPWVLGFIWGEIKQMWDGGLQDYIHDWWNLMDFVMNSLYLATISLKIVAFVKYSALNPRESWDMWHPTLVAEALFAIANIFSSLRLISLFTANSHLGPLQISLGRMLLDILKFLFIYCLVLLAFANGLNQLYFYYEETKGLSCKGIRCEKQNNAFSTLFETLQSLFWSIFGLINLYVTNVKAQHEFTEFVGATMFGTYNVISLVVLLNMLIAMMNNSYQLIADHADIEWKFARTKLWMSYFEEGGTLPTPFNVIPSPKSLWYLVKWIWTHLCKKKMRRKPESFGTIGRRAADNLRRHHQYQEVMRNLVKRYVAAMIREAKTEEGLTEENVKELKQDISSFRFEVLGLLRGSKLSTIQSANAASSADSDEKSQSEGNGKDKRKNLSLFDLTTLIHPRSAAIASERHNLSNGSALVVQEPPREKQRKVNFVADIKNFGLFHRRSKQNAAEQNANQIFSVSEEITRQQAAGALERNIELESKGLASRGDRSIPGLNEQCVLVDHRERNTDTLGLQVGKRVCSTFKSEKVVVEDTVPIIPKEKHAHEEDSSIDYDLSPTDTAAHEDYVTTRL
Sequence of Short transient receptor potential channel 6 (Mus musculus) (Q61143 whole entry, looked up): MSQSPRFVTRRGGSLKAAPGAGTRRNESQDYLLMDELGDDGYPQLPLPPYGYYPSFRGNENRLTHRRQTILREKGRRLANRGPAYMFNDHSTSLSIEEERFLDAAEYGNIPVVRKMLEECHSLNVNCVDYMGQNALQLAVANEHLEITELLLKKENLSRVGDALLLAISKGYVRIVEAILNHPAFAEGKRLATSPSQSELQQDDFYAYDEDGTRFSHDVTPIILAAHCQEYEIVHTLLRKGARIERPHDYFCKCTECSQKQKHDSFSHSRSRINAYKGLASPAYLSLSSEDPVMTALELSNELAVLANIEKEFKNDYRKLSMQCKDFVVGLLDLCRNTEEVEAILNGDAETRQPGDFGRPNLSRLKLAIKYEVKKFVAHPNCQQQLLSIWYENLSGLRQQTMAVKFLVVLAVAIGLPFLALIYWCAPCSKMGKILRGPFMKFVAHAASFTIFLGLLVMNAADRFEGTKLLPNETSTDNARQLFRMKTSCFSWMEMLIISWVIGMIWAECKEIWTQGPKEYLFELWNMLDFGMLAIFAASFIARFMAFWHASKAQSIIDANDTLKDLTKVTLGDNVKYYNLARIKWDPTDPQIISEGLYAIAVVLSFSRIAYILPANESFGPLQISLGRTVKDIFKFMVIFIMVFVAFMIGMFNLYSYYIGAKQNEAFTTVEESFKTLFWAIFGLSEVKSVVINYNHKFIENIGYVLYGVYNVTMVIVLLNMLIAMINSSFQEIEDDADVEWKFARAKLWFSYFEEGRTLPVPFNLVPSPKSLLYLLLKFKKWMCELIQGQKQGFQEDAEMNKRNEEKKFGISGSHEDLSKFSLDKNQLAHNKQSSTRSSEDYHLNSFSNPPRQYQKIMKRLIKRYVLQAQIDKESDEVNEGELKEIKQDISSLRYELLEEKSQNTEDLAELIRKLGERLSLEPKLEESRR

For the molecule `OCC(Cc1ccccc1)NCc1ccccc1C(F)(F)F` (stereo unspecified), the result in assay [1], in assay [2], in assay [3], in [4], in assay [6] and in assay [7] was inactive. Moreover, the result in [8], in assay [9], in [10], in [11], in assay [12] and in assay [13] was inactive. Also, the outcome in assay [14], in assay [15] and in assay [16] was inactive. Further, in assay [5], the inhibition (as a rule, the relative decrease from the control value, in per cent) was 60% (active).

Turning to `O=C(Nc1ccc(F)cc1)N1CCN2C(=O)c3ccccc3C12c1ccccc1` (stereo unspecified), the result in assay [1], in assay [2], in [3], in assay [4], in assay [6] and in assay [7] was inactive. Moreover, the outcome in assay [8], in assay [9], in [10], in assay [11], in [12] and in [13] was inactive. Moreover, the outcome in assay [14], in assay [15] and in [16] was inactive. The inhibition in assay [5] is 68% (active).

Take `Cc1cc(NCc2ccccc2)nc(N2CCOCC2)n1`: the result in [1], in assay [2], in assay [3], in [4], in assay [7] and in assay [8] was inactive. The call in assay [9], in [10], in [11], in assay [12], in assay [14] and in assay [15] was inactive. Further, the result in assay [16] was inactive. Besides, the inhibition in assay [5] is 95% (active); in assay [6] it was 40% (active); in assay [13], 26.5% (active).

In the case of `COc1cc(/C=C2\SC(=O)N(c3ccccc3Cl)C2=O)cc([N+](=O)[O-])c1O`, the result in assay [1], in assay [2], in assay [3], in assay [4], in assay [6] and in [7] was inactive. Moreover, the result in assay [8], in [9], in [10], in assay [11], in [12] and in assay [14] was inactive. Also, the result in [15] and in assay [16] was inactive. The inhibition was 84% (active) in [5] and 26% (active) in assay [13].

With `Clc1ccc(CN2C3=NCCN3c3ccccc32)cc1`, the result in assay [1], in [2], in assay [3], in assay [4], in assay [7] and in [8] was inactive. In addition, the molecule was called inactive in assay [9], in [10], in assay [11], in assay [12], in [14] and in assay [15]. Also, in assay [16], the result was inactive. Besides, the values for the inhibition in [5], in assay [6] and in assay [13] were 99% (active), 75% (active) and 14.4% (active), respectively.

As for `O=C(NCCN1CCOCC1)c1cc2sccc2n1Cc1ccc(F)cc1`, the result in assay [1], in assay [2], in assay [3], in [4], in [7] and in assay [8] was inactive. Further, the call in assay [9], in assay [10], in [11], in assay [12], in [14] and in assay [15] was inactive. In addition, in assay [16], the outcome was inactive. For the same molecule, the inhibition in [5] is 74% (active); in assay [6] it was 49% (active); in assay [13], 33.8% (active).

For the molecule `Cc1ccc(NC(=O)CN2CCc3ccccc3C2)cc1F`, the result in [1], in assay [2], in assay [3], in assay [4], in assay [6] and in assay [7] was inactive. Besides, the result in [8], in assay [9], in assay [10], in assay [11], in assay [12] and in assay [13] was inactive. The outcome in assay [14], in [15] and in assay [16] was inactive. Moreover, the inhibition in assay [5] is 88% (active).

For `Nc1c2c(nc3c1CCCC3)CCCC2` (tested in a mixture with another compound), the outcome in [1], in assay [2], in assay [3], in assay [4], in assay [7] and in assay [8] was inactive. Besides, the result in [9], in assay [10], in assay [11], in assay [12], in assay [14] and in assay [15] was inactive. The outcome in assay [16] was inactive. Further, the inhibition in [5] is 94% (active); in assay [6] it was 60% (active); in [13], 18.3% (active).

`CC1(c2ccccc2)CC(C)(C)N(C(=O)C2CCCO2)c2ccccc21` (stereo unspecified): the outcome in [1], in [2], in [3], in [4], in [6] and in assay [7] was inactive. For the same molecule, the outcome in assay [8], in assay [9], in assay [10], in assay [11], in assay [12] and in assay [14] was inactive. Further, the result in assay [15] and in assay [16] was inactive. Further, the inhibition is 90% (active) in assay [5] and 38.3% (active) in assay [13].

Turning to `N#Cc1c(N)sc2c1CCCCCC2`, the result in assay [1], in assay [2], in [3], in assay [4], in assay [7] and in [8] was inactive. The molecule was called inactive in [9], in assay [10], in assay [11], in [12], in assay [14] and in [15]. Moreover, in assay [16], the result was inactive. Besides, the figures for the inhibition in assay [5], in [6] and in [13] were 94% (active), 44% (active) and 32.3% (active), respectively.

As for `COc1cc(/C=C2\SC(N3CCC(C)CC3)=NC2=O)ccc1O`, the outcome in [1], in assay [2], in [3], in [4], in [7] and in assay [8] was inactive. The call in [9], in assay [10], in [11], in assay [12], in assay [14] and in assay [15] was inactive. Also, in [16], the result was inactive. Also, the inhibition in assay [5] is 91% (active); in assay [6] it was 48% (active); in assay [13], 31.2% (active).

For the molecule `Cc1ccc(N2CCN(C(=O)c3ccccc3F)CC2)c(C)c1`, the outcome in assay [1], in assay [2], in assay [3], in [4], in assay [7] and in assay [8] was inactive. For the same molecule, the outcome in assay [9], in assay [10], in [11], in assay [12], in assay [14] and in [15] was inactive. For the same molecule, the result in [16] was inactive. In addition, the values for the inhibition in assay [5], in assay [6] and in assay [13] were 84% (active), 41% (active) and 26.6% (active), respectively.

For `CN1CCN(c2ccc(NC(=O)c3ccc(Br)o3)cc2)CC1`, the result in [1], in assay [2], in assay [3], in [4], in assay [7] and in [8] was inactive. Also, the result in [9], in assay [10], in assay [11], in [12], in [13] and in [14] was inactive. Besides, the outcome in assay [15] and in assay [16] was inactive. For the same molecule, the inhibition is 91% (active) in [5] and 46% (active) in assay [6].

Regarding `O=c1c2ccccc2nc(SCc2ccc([N+](=O)[O-])cc2)n1CCCO`, the outcome in assay [1], in [2], in assay [3], in assay [4], in assay [7] and in [8] was inactive. The molecule was classed as inactive in assay [9], in assay [10], in [11], in assay [12], in assay [14] and in assay [15]. In assay [16], the outcome was inactive. Further, the inhibition in assay [5] was 90% (active); in [6], 68% (active); in [13], 19.5% (active).

On to `CCN(CC)Cc1cc(CCNC(=O)c2ccc(Cl)cc2)ccc1O`, for which the result in [1], in assay [2], in [3], in [4], in [7] and in assay [8] was inactive. Moreover, the molecule was called inactive in assay [9], in assay [10], in [11], in assay [12], in [14] and in assay [15]. In [16], the outcome was inactive. For the same molecule, the inhibition is 97% (active) in [5], 75% (active) in assay [6] and 31.2% (active) in [13].

For `COc1ccc(F)cc1C(=O)C1CCCN(Cc2ccc3c(c2)OCCO3)C1` (stereo unspecified), the outcome in [1], in assay [2], in assay [3], in assay [4], in [6] and in [7] was inactive. The outcome in [8], in assay [9], in assay [10], in assay [11], in assay [12] and in assay [14] was inactive. Moreover, the outcome in assay [15] and in [16] was inactive. Further, the inhibition in [5] was 94% (active); in assay [13] it was 38.7% (active).
